Data taken from PubChem BioAssay.
The source made the active and inactive calls. Unless noted, no rule for the calls is given here.

Columns and labels:
[1] = tested on: Hepatitis C virus NS3 helicase; assay: HCV NS3 helicase inhibitors, primary screen, biochemical, fluorescence polarization, LOPAC1280 library (AID 687035; in the data active = inhibition above about 37%); conditions: Purified HCV NS3 helicase, Cy5-dT15 ssDNA binding fluorescence polarization; stronger effect = higher value; concentration not given here
[2] = Cy5 fluorescence quenching or enhancement artefacts, artefact control for HCV NS3 helicase inhibitor project, biochemical, LOPAC1280 (AID 687037); conditions: Cy5-DNA-NS3h complex fluorescence interference counterscreen
[3] = stimulators of nuclear beta-catenin in C2C12, primary screen, imaging, WNT3A-conditioned medium, mouse C2C12, NPC library (AID 1117326; in the data active = nuclear beta-catenin stimulation mostly above about 4.2%, no sharp cut-off; inactive = mostly below about 10%); conditions: stronger effect = higher value

Question: What does the source list for `O=C(O)c1cccnc1Nc1cccc(C(F)(F)F)c1`?
Answer: inhibition [1]: -1% (inactive); fluorescence ratio (interference) [2]: 0.9 (inactive); nuclear beta-catenin stimulation ([3]; at 10 µM): 1.4% (inactive); nuclear beta-catenin stimulation ([3]; stimulation, at 2 µM): 0.9%

Question: With `CS(=O)(=O)Nc1ccc([N+](=O)[O-])cc1Oc1ccccc1` as the compound, how does the inhibition [1] read?
Answer: Its inhibition is -3% (inactive).

Question: What about the fluorescence ratio (interference) [2] of the same compound?
Answer: The fluorescence ratio (interference) was 1 (inactive).

Question: What about the nuclear beta-catenin stimulation ([3]; at 10 µM) of the same compound?
Answer: The nuclear beta-catenin stimulation was 0.4% (inactive).

Question: And the nuclear beta-catenin stimulation ([3]; stimulation, at 2 µM)?
Answer: The nuclear beta-catenin stimulation was -0.6%.

Question: For `CCOC(=O)C1=C(C)NC(C)=C(C(=O)OC)C1c1cccc(Cl)c1Cl` (stereo unspecified), which inhibition [1] is on record?
Answer: The inhibition was -1% (inactive).

Question: What about the fluorescence ratio (interference) [2] of the same compound?
Answer: The fluorescence ratio (interference) was 1 (inactive).

Question: What about the nuclear beta-catenin stimulation ([3]; at 10 µM) of the same compound?
Answer: The nuclear beta-catenin stimulation was 35.8% (inactive).

Question: And the nuclear beta-catenin stimulation ([3]; stimulation, at 2 µM)?
Answer: The nuclear beta-catenin stimulation was 7.4%.

Question: With `C[N+](C)(C)CCOC(N)=O` as the compound, how does the inhibition [1] read?
Answer: The inhibition was -1% (inactive).

Question: What about the fluorescence ratio (interference) [2] of the same compound?
Answer: The fluorescence ratio (interference) was 0.9 (inactive).

Question: And the nuclear beta-catenin stimulation ([3]; at 10 µM)?
Answer: The nuclear beta-catenin stimulation was -0.5% (inactive).

Question: And the nuclear beta-catenin stimulation ([3]; stimulation, at 2 µM)?
Answer: The nuclear beta-catenin stimulation was 2.3%.

Question: With `CC(C)COCC(CN(Cc1ccccc1)c1ccccc1)N1CCCC1` (stereo unspecified) as the compound, how does the inhibition [1] read?
Answer: The inhibition was 0% (inactive).

Question: What about the fluorescence ratio (interference) [2] of the same compound?
Answer: The fluorescence ratio (interference) was 1 (inactive).

Question: What about the nuclear beta-catenin stimulation ([3]; at 10 µM) of the same compound?
Answer: The nuclear beta-catenin stimulation was 0.1% (inactive).

Question: And the nuclear beta-catenin stimulation ([3]; stimulation, at 2 µM)?
Answer: Its nuclear beta-catenin stimulation is -1.8%.

Question: What does the source list for `Cc1cnc(NC(=O)C2=C(O)c3ccccc3S(=O)(=O)N2C)s1`?
Answer: inhibition [1]: -4% (inactive); fluorescence ratio (interference) [2]: 1 (inactive); nuclear beta-catenin stimulation ([3]; at 10 µM): 2% (inactive); nuclear beta-catenin stimulation ([3]; stimulation, at 2 µM): -0.5%

Question: Which results are given for `CNC[C@H](O)c1ccc(O)c(O)c1`?
Answer: inhibition [1]: -5% (inactive); fluorescence ratio (interference) [2]: 1 (inactive); nuclear beta-catenin stimulation ([3]; at 10 µM): 0.3% (inactive); nuclear beta-catenin stimulation ([3]; stimulation, at 2 µM): 0.2%

Question: What does the source list for `CC[N+](CC)(CC)CCOc1cccc(OCC[N+](CC)(CC)CC)c1OCC[N+](CC)(CC)CC`?
Answer: inhibition [1]: -2% (inactive); fluorescence ratio (interference) [2]: 1 (inactive); nuclear beta-catenin stimulation ([3]; at 10 µM): -0.5% (inactive); nuclear beta-catenin stimulation ([3]; stimulation, at 2 µM): -1.4%

Question: Which results are given for `C[C@](N)(Cc1ccc(O)cc1)C(=O)O`?
Answer: inhibition [1]: -1% (inactive); fluorescence ratio (interference) [2]: 0.9 (inactive); nuclear beta-catenin stimulation ([3]; at 10 µM): -0.2% (inactive); nuclear beta-catenin stimulation ([3]; stimulation, at 2 µM): 4.5%

Question: What does the source list for `CCn1cc(C(=O)O)c(=O)c2cc3c(cc21)OCO3`?
Answer: inhibition [1]: -1% (inactive); fluorescence ratio (interference) [2]: 1 (inactive); nuclear beta-catenin stimulation ([3]; at 10 µM): 0.2% (inactive); nuclear beta-catenin stimulation ([3]; stimulation, at 2 µM): 0.8%

Question: What does the source list for `CCC1(C)CC(=O)NC1=O` (stereo unspecified)?
Answer: inhibition [1]: 0% (inactive); fluorescence ratio (interference) [2]: 1 (inactive); nuclear beta-catenin stimulation ([3]; at 10 µM): 0.2% (inactive); nuclear beta-catenin stimulation ([3]; stimulation, at 2 µM): -0.3%

Question: What does the source list for `COc1ccc2[nH]cc(CCNC(C)=O)c2c1`?
Answer: inhibition [1]: -3% (inactive); fluorescence ratio (interference) [2]: 1 (inactive); nuclear beta-catenin stimulation ([3]; at 10 µM): 0.2% (inactive); nuclear beta-catenin stimulation ([3]; stimulation, at 2 µM): -0.2%

Question: With `CCCOc1ccccc1-c1nc2n[nH]nc2c(=O)[nH]1` as the compound, how does the inhibition [1] read?
Answer: The inhibition was -1% (inactive).

Question: And the fluorescence ratio (interference) [2]?
Answer: Its fluorescence ratio (interference) is 1 (inactive).

Question: What about the nuclear beta-catenin stimulation ([3]; at 10 µM) of the same compound?
Answer: The nuclear beta-catenin stimulation was -0.2% (inactive).

Question: And the nuclear beta-catenin stimulation ([3]; stimulation, at 2 µM)?
Answer: Its nuclear beta-catenin stimulation is 0.5%.

Question: With `NC[C@H](O)c1ccc(O)c(O)c1` as the compound, how does the inhibition [1] read?
Answer: Its inhibition is -4% (inactive).

Question: What about the fluorescence ratio (interference) [2] of the same compound?
Answer: The fluorescence ratio (interference) was 0.9 (inactive).

Question: And the nuclear beta-catenin stimulation ([3]; at 10 µM)?
Answer: Its nuclear beta-catenin stimulation is -1.8% (inactive).

Question: And the nuclear beta-catenin stimulation ([3]; stimulation, at 2 µM)?
Answer: Its nuclear beta-catenin stimulation is -1.5%.

Question: Which inhibition [1] does the source give for `O=C1NCC2(CCN(CCc3ccccc3)CC2)O1` here?
Answer: The inhibition was -3% (inactive).

Question: And the fluorescence ratio (interference) [2]?
Answer: The fluorescence ratio (interference) was 1 (inactive).

Question: What about the nuclear beta-catenin stimulation ([3]; at 10 µM) of the same compound?
Answer: The nuclear beta-catenin stimulation was 0.4% (inactive).

Question: And the nuclear beta-catenin stimulation ([3]; stimulation, at 2 µM)?
Answer: The nuclear beta-catenin stimulation was 1.5%.

Question: With `CN1CCN(CC(=O)N2c3ccccc3C(=O)Nc3cccnc32)CC1` as the compound, how does the inhibition [1] read?
Answer: The inhibition was -1% (inactive).

Question: And the fluorescence ratio (interference) [2]?
Answer: Its fluorescence ratio (interference) is 1 (inactive).

Question: What about the nuclear beta-catenin stimulation ([3]; at 10 µM) of the same compound?
Answer: The nuclear beta-catenin stimulation was 1.7% (inactive).

Question: And the nuclear beta-catenin stimulation ([3]; stimulation, at 2 µM)?
Answer: Its nuclear beta-catenin stimulation is -0.5%.

Question: Which inhibition [1] does the source give for `CN(C)CCC=C1c2ccccc2C=Cc2ccccc21` here?
Answer: The inhibition was -2% (inactive).

Question: And the fluorescence ratio (interference) [2]?
Answer: The fluorescence ratio (interference) was 1 (inactive).

Question: What about the nuclear beta-catenin stimulation ([3]; at 10 µM) of the same compound?
Answer: The nuclear beta-catenin stimulation was -1.8% (inactive).

Question: And the nuclear beta-catenin stimulation ([3]; stimulation, at 2 µM)?
Answer: Its nuclear beta-catenin stimulation is -0.8%.

Question: What does the source list for `COc1ccc(CN(CCN(C)C)c2ccccn2)cc1`?
Answer: inhibition [1]: 3% (inactive); fluorescence ratio (interference) [2]: 1 (inactive); nuclear beta-catenin stimulation ([3]; at 10 µM): 0.1% (inactive); nuclear beta-catenin stimulation ([3]; stimulation, at 2 µM): 7.7%

Question: For `CCCCNc1ccc(C(=O)OCCN(C)C)cc1`, which inhibition [1] is on record?
Answer: Its inhibition is -2% (inactive).

Question: And the fluorescence ratio (interference) [2]?
Answer: The fluorescence ratio (interference) was 0.9 (inactive).

Question: And the nuclear beta-catenin stimulation ([3]; at 10 µM)?
Answer: The nuclear beta-catenin stimulation was 9.2% (inactive).

Question: And the nuclear beta-catenin stimulation ([3]; stimulation, at 2 µM)?
Answer: Its nuclear beta-catenin stimulation is 3.3%.
